Inconclusive results are not listed. The source made the active and inactive calls. Calls come from the whole dose curve; as a rule, active = well fitted curve in the direction sought with a large enough effect; inconclusive = small, poorly fitted or top-dose-only effect, or another doubt; inactive = no such curve, though single readings can be large; an effect the other way counts as inactive or inconclusive.
Key:
[1] = qHTS of pediatric cancer cell lines to identify multiple opportunities for drug repurposing: Primary screen for SJ-GBM2 cells (AID 1347091); conditions: SJ-GBM2 viability, CellTiter-Glo luminescence, 48 h; series mostly up to 46 µM; note: potency is the fitted concentration of half-maximal effect
Procedure, shortened: (§1)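 Viability measured as metabolically active cells via CellTiter-Glo luminescence following 48 hours of compound exposure, 11-point dilutions in confirmatory testing. 500-1,000 cells/well plated 5 hours before dosing; controls were DMSO and 2.3 µM bortezomib.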

[2] = qHTS of pediatric cancer cell lines to identify multiple opportunities for drug repurposing: Primary screen for A673 cells (AID 1347092); conditions: A673 Ewing sarcoma viability, CellTiter-Glo ATP luminescence, 48 h; series mostly up to 46 µM; note: nearly all actives have a fitted effect of over 45% in size; note: potency is the fitted concentration of half-maximal effect
Procedure, shortened: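 A673 cells (500-1,000 cells/well in growth media) were pre-incubated 5 h at 37 degrees C, then exposed to compounds for 48 h. Viability was read as CellTiter-Glo luminescence; concentration-response curves came directly from the primary screen.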

[3] = qHTS of pediatric cancer cell lines to identify multiple opportunities for drug repurposing: Primary screen for Saos-2 cells (AID 1347097); conditions: Saos-2 viability, CellTiter-Glo ATP luminescence, 48 h; series mostly up to 46 µM; note: nearly all actives have a fitted effect of over 40% in size; note: potency is the fitted concentration of half-maximal effect
Procedure, shortened: (§2)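 Viability was measured as metabolically active cells after 48 hours of treatment, read by CellTiter-Glo luminescence. Compounds were tested at multiple final concentrations, giving concentration-response curves.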

[4] = qHTS of pediatric cancer cell lines to identify multiple opportunities for drug repurposing: Primary screen for SK-N-SH cells (AID 1347098); conditions: SK-N-SH viability, CellTiter-Glo luminescence, 48 h; series mostly up to 57 µM; note: potency is the fitted concentration of half-maximal effect; nearly all actives have a fitted effect of over 65% in size
Procedure, shortened: (§3)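 Cells (500-1,000/well) rested 5 h, then received compounds for 48 h; metabolically active cells were measured by CellTiter-Glo luminescence. Final concentrations spanned up to 46 µM (MIPE, 11-point) or 0.59 nM-46 µM (NPC, 8-point) in primary screens, 11-point in follow-ups.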

[5] = qHTS of pediatric cancer cell lines to identify multiple opportunities for drug repurposing: Primary screen for OHS-50 cells (AID 1347103); conditions: OHS-50 osteosarcoma viability, CellTiter-Glo luminescence, 48 h; series mostly up to 57.3 µM; note: nearly all actives have a fitted effect of over 40% in size; note: potency is the fitted concentration of half-maximal effect
Procedure, shortened: as §3

[6] = qHTS of pediatric cancer cell lines to identify multiple opportunities for drug repurposing: Primary screen for MG 63 (6-TG R) cells (AID 1347105); conditions: MG 63 (6-TG R) viability, CellTiter-Glo, 48 h; series mostly up to 46 µM; note: nearly all actives have a fitted effect of over 50% in size; note: potency is the fitted concentration of half-maximal effect
Procedure, shortened: as §2

[7] = qHTS of pediatric cancer cell lines to identify multiple opportunities for drug repurposing: Primary screen for control Hh wild type fibroblast cells (AID 1347106); conditions: Hh wild-type fibroblast viability, CellTiter-Glo luminescence, 48 h; series mostly up to 46 µM;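 note: a drop in luminescence marks cytotoxicity and a rise apparent proliferation; nearly all actives have a fitted effect of over 55% in size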
Procedure, shortened: (§4)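 Viability after 48 h compound treatment at 37C, 500-1,000 cells/well, read as ATP luminescence with CellTiter-Glo. Primary screens used 11-point (MIPE, 0.78 nM-46 µM) or 8-point (NPC, 0.59 nM-46 µM) final concentrations; follow-up screens used 11-point dilutions.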

[8] = qHTS of pediatric cancer cell lines to identify multiple opportunities for drug repurposing: Primary screen for TC32 cells (AID 1347089); conditions: TC32 Ewing sarcoma viability, CellTiter-Glo luminescence, 48 h; series mostly up to 45.8 µM; note: nearly all actives have a fitted effect of over 60% in size; note: potency is the fitted concentration of half-maximal effect
Procedure, shortened: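 Luminescent CellTiter-Glo read-out of metabolically active TC32 cells after 48 h compound exposure. Primary: MIPE 11-point, 0.78 nM–46 µM; NPC 8-point, 0.59 nM–46 µM. Confirmatory: 11-point dilutions.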

[9] = qHTS of pediatric cancer cell lines to identify multiple opportunities for drug repurposing: Primary screen for U-2 OS cells (AID 1347096); conditions: U-2 OS viability, CellTiter-Glo luminescence, 48 h; series mostly up to 46 µM; note: nearly all actives have a fitted effect of over 50% in size
Procedure, shortened: as §4

[10] = qHTS of pediatric cancer cell lines to identify multiple opportunities for drug repurposing: Primary screen for NB1643 cells (AID 1347099); conditions: NB1643 neuroblastoma viability, CellTiter-Glo luminescence, 48 h; series mostly up to 46 µM; note: nearly all actives have a fitted effect of over 50% in size; note: potency is the fitted concentration of half-maximal effect
Procedure, shortened: as §2

[11] = qHTS of pediatric cancer cell lines to identify multiple opportunities for drug repurposing: Primary screen for Rh18 cells (AID 1347102); conditions: Rh18 rhabdomyosarcoma viability, CellTiter-Glo luminescence, 48 h; series mostly up to 46 µM; note: nearly all actives have a fitted effect of over 65% in size; note: potency is the fitted concentration of half-maximal effect
Procedure, shortened: as §4

[12] = qHTS of pediatric cancer cell lines to identify multiple opportunities for drug repurposing: Primary screen for RD cells (AID 1347104); conditions: RD rhabdomyosarcoma viability, CellTiter-Glo luminescence, 48 h; series mostly up to 46 µM; note: nearly all actives have a fitted effect of over 55% in size; note: potency is the fitted concentration of half-maximal effect
Procedure, shortened: as §2

[13] = qHTS of pediatric cancer cell lines to identify multiple opportunities for drug repurposing: Primary screen for DAOY cells (AID 1347090); conditions: DAOY medulloblastoma viability, CellTiter-Glo luminescence, 48 h; series mostly up to 46 µM; note: nearly all actives have a fitted effect of over 55% in size; note: potency is the fitted concentration of half-maximal effect
Procedure, shortened: as §1

[14] = qHTS of pediatric cancer cell lines to identify multiple opportunities for drug repurposing: Primary screen for NB-EBc1 cells (AID 1347095); conditions: NB-EBc1 neuroblastoma viability, CellTiter-Glo luminescence, 48 h; series mostly up to 46 µM; note: potency is the fitted concentration of half-maximal effect
Procedure, shortened: as §2

[15] = qHTS of pediatric cancer cell lines to identify multiple opportunities for drug repurposing: Primary screen for SK-N-MC cells (AID 1347093); conditions: SK-N-MC viability, CellTiter-Glo luminescence, 48 h; series mostly up to 46 µM; note: potency is the fitted concentration of half-maximal effect
Procedure, shortened: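 Metabolically active cells were quantified by ATP-dependent luminescence (CellTiter-Glo, 15 min at room temperature) following 48 h treatment. Cells had been plated at 500-1,000 per well and settled for 5 h beforehand.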

[16] = qHTS of pediatric cancer cell lines to identify multiple opportunities for drug repurposing: Primary screen for BT-37 cells (AID 1347094); conditions: BT-37 viability, CellTiter-Glo luminescence, 48 h; series mostly up to 57.3 µM; note: potency is the fitted concentration of half-maximal effect
Procedure, shortened: as §2

[17] = qHTS of pediatric cancer cell lines to identify multiple opportunities for drug repurposing: Primary screen for LAN-5 cells (AID 1347100); conditions: LAN-5 neuroblastoma viability, CellTiter-Glo luminescence, 48 h; series mostly up to 46 µM; note: potency is the fitted concentration of half-maximal effect
Procedure, shortened: as §4

[18] = qHTS of pediatric cancer cell lines to identify multiple opportunities for drug repurposing: Primary screen for BT-12 cells (AID 1347101); conditions: BT-12 viability, CellTiter-Glo luminescence, 48 h; series mostly up to 57.3 µM; note: potency is the fitted concentration of half-maximal effect; nearly all actives have a fitted effect of over 25% in size
Procedure, shortened: as §3

Measured: Potency

Oc1c(I)cc(Cl)c2cccnc12
active: [1] 18.8 µM | [2] 21.1 µM | [3] 21.1 µM | [4] 27.3 µM | [5] 21.9 µM | [6] 21.1 µM
inactive: [7]

CN(C/C=C/c1ccccc1)Cc1cccc2ccccc12
active: [3] 23.7 µM | [5] 27.6 µM
inactive: [8] | [9] | [10] | [11] | [12] | [7]

C[C@@H]1CN(CCCn2c3ccccc3c3ccccc32)C[C@H](C)N1
active: [4] 9.7 µM | [12] 26.6 µM
inactive: [13] | [14] | [9] | [10] | [6] | [7]

C=C(CC)C(=O)c1ccc(OCC(=O)O)c(Cl)c1Cl
inactive: [1] | [11] | [5] | [7]
active: [15] 18.8 µM | [14] 21.1 µM | [4] 17.2 µM | [6] 21.1 µM

Nc1ccc(C(=O)Nc2ccccc2N)cc1
active: [13] 16.8 µM | [1] 13.3 µM | [15] 3.76 µM | [16] 17.4 µM | [14] 3.76 µM | [10] 7.5 µM | [17] 6.68 µM | [11] 16.8 µM | [5] 6.17 µM
inactive: [7]

COC1=CC(=O)C[C@@H](C)[C@]12Oc1c(Cl)c(OC)cc(OC)c1C2=O
active: [1] 21.1 µM | [14] 11.9 µM
inactive: [9] | [10] | [12] | [7]

CC(=O)N/N=C/c1ccc([N+](=O)[O-])o1
inactive: [1] | [9] | [7]

C/C=C(/C(=C/C)c1ccc(O)cc1)c1ccc(O)cc1
active: [15] 8.41 µM | [3] 21.1 µM | [5] 21.9 µM
inactive: [8] | [16] | [9] | [17] | [11] | [7]

CCCCCCCCCCCCCCCC[N+](C)(C)CCN(Cc1ccc(OC)cc1)c1ncccn1
active: [2] 16.8 µM | [15] 13.3 µM | [16] 24.6 µM | [3] 15 µM | [4] 27.3 µM | [17] 23.7 µM | [18] 7.77 µM | [11] 13.3 µM | [5] 6.92 µM

CCOc1ccc2nc3cc(N)ccc3c(N)c2c1
inactive: [1] | [14] | [10] | [5] | [6] | [7]
active: [2] 26.6 µM | [16] 15.5 µM | [4] 15.4 µM | [12] 23.7 µM

CCCCCCC[N+](CC)(CC)CCCCc1ccc(Cl)cc1
inactive: [7]
active: [13] 26.6 µM | [1] 10.6 µM | [15] 3.35 µM | [16] 8.71 µM | [14] 10.6 µM | [3] 6.68 µM | [4] 19.4 µM | [10] 13.3 µM | [17] 2.99 µM | [11] 11.9 µM | [5] 3.89 µM | [12] 13.3 µM

NC(=NCCCCCCN=C(N)/N=C(\N)Nc1ccc(Cl)cc1)/N=C(\N)Nc1ccc(Cl)cc1
inactive: [7]
active: [13] 21.1 µM | [2] 21.1 µM | [3] 26.6 µM | [4] 7.7 µM | [12] 26.6 µM

COc1c(C)c2c(c(O)c1C/C=C(\C)CCC(=O)O)C(=O)OC2
active: [8] 0.664 µM | [15] 0.0841 µM | [16] 0.389 µM | [18] 0.692 µM
inactive: [9] | [7]

CC(=O)N(O)CCCCCNC(=O)CCC(=O)N(O)CCCCCNC(=O)CCC(=O)N(O)CCCCCN
inactive: [2] | [9] | [3]
active: [13] 8.41 µM | [16] 12.3 µM | [4] 5.45 µM | [18] 12.3 µM | [5] 13.8 µM

Source: PubChem BioAssay (NCATS)
